Among the test systems are HCT-15 colon; HT29 colon; SNB-75 CNS; SNB-19 CNS; U251 CNS; PC-3 prostate; SK-MEL-5 melanoma; UACC-62 melanoma; LOX IMVI melanoma; SK-MEL-28 melanoma.
What all share (experiment): NCI-60 one-dose screen, 48 h (100 = growth as untreated, 0 = no growth, -100 = all killed)
Details in all cases: 10 µM unless noted

The panel holds about 83,000 compounds, 20% with a hit somewhere; the sample as a whole holds those more often.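 Cells were grown in 96-well plates and exposed to the test compound at a single concentration for 48 hours; results are reported as percent growth, with values below 10 considered active.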 Values without a mark were called inactive. The source made the active and inactive calls.

In the case of `CC/C=C(\C)C(CCC)(CN=O)C(=O)OCC` (stereo not given), the growth with HCT-15 colon was 99.6%; in the experiment with HT29 colon, 106%; with SNB-75 CNS it was 81.9%; in the experiment on SNB-19 CNS, 105%; in the experiment on U251 CNS, 99.3%; in the experiment on PC-3 prostate, 98.3%. Besides, the growth in the experiment on SK-MEL-5 melanoma was 111%; in the experiment with UACC-62 melanoma, 110%; in the experiment on LOX IMVI melanoma, 99.7%; with SK-MEL-28 melanoma, 116%.

For `COc1ccc2nc3c(cc2c1)C(=O)CC(C(F)(F)F)C3` (stereo not given), the growth in the experiment on HCT-15 colon is 37.8%; in the experiment on HT29 colon, 10.9%; with SNB-75 CNS, 7.87% (active); with SNB-19 CNS it was 50.3%; in the experiment with U251 CNS, 84.7%; in the experiment with PC-3 prostate, 33%. The growth in the experiment with SK-MEL-5 melanoma was 31.4%; in the experiment with UACC-62 melanoma, 39.8%; in the experiment with LOX IMVI melanoma, 43.8%; with SK-MEL-28 melanoma it was 61.1%.

Take `O=C(Nc1ccc(Nc2ccncc2)cc1)c1ccc([N+](=O)[O-])cc1`: the growth in the experiment on HCT-15 colon is 77.5%; with HT29 colon it was 63.4%; with SNB-75 CNS, 92%; with SNB-19 CNS, 80.1%; with U251 CNS it was 38%; in the experiment on PC-3 prostate, 70%. Further, the growth in the experiment with SK-MEL-5 melanoma is 73.1%; in the experiment on UACC-62 melanoma, 15.4%; with LOX IMVI melanoma it was 62.3%; with SK-MEL-28 melanoma, 84.9%.

With `CC(C)=CCC[C@](C)(O)[C@H]1CC[C@]2(C)[C@@H]1CC[C@@H]1[C@@]3(C)CC[C@H](OC(=O)CCC(=O)O)C(C)(C)[C@@H]3CC[C@]12C`, the growth in the experiment on HCT-15 colon was 19.3% [100 µM]; in the experiment with HT29 colon, 2.98% [100 µM] (active); in the experiment on SNB-75 CNS, 43.3% [100 µM]; in the experiment on SNB-19 CNS it was 24.1% [100 µM]; with U251 CNS, 2.41% [100 µM] (active); with PC-3 prostate, 27.4% [100 µM]. Also, the growth in the experiment with SK-MEL-5 melanoma is -41.3% [100 µM] (active); in the experiment on UACC-62 melanoma it was -75.4% [100 µM] (active); in the experiment with LOX IMVI melanoma, -64.1% [100 µM] (active); with SK-MEL-28 melanoma it was -46% [100 µM] (active).

Turning to `COc1ccc2nc3cc(Cl)ccc3c(Nc3ccc(O)cc3)c2c1`, the growth is 52.9% with HCT-15 colon; 57.9% in the experiment with HT29 colon; 89.6% with SNB-75 CNS; 81.9% in the experiment with SNB-19 CNS; 70.5% in the experiment with U251 CNS; 89.2% in the experiment with PC-3 prostate. Further, the growth in the experiment on SK-MEL-5 melanoma was 88.6%; in the experiment with UACC-62 melanoma it was 80.4%; in the experiment on LOX IMVI melanoma, 43.5%; with SK-MEL-28 melanoma, 107%.

For `COc1ccc2[nH]c(C(=O)N3CCN(C(=O)OCc4ccc5c(Br)cc(Br)c(O)c5n4)CC3)cc2c1`, the growth in the experiment with HCT-15 colon is -72.2% (active); in the experiment on HT29 colon, -68.5% (active); with SNB-75 CNS, -98.5% (active); in the experiment with SNB-19 CNS it was -93.1% (active); with U251 CNS, -95.7% (active); in the experiment with PC-3 prostate, -87.9% (active). Moreover, the growth with SK-MEL-5 melanoma was -99% (active); with UACC-62 melanoma, -95.5% (active); in the experiment on LOX IMVI melanoma, -91.2% (active); with SK-MEL-28 melanoma it was -98.1% (active).

Turning to `COc1ccc(OC)c([N+](=O)[O-])c1C(=O)CNC(C)=O`, the growth in the experiment on HCT-15 colon was 95.8%; in the experiment on HT29 colon, 109%; in the experiment on SNB-75 CNS, 107%; in the experiment with SNB-19 CNS, 93.5%; in the experiment with U251 CNS, 97%; with PC-3 prostate, 101%. Also, the growth is 101% with SK-MEL-5 melanoma, 95.8% in the experiment on UACC-62 melanoma, 103% in the experiment on LOX IMVI melanoma and 114% in the experiment on SK-MEL-28 melanoma.

As for `Cc1ccc(NC(=S)/N=c2/n(-c3ccccc3)nc3n2CCN3C2=NCCN2)cc1`, the growth is 107% in the experiment with HCT-15 colon; 99.1% in the experiment with HT29 colon; 80.6% in the experiment with SNB-75 CNS; 119% with SNB-19 CNS; 108% in the experiment with U251 CNS; 85.6% in the experiment on PC-3 prostate. The growth is 101% with SK-MEL-5 melanoma, 99.2% in the experiment with UACC-62 melanoma, 108% in the experiment on LOX IMVI melanoma and 108% in the experiment with SK-MEL-28 melanoma.

Regarding `CCCCOC(=O)c1cccc([N+](=O)[O-])c1`, the growth in the experiment on HCT-15 colon is 118%; with HT29 colon, 107%; in the experiment with SNB-75 CNS it was 94.9%; in the experiment on SNB-19 CNS, 113%; in the experiment on U251 CNS, 97.4%; with PC-3 prostate it was 95%. The growth in the experiment with SK-MEL-5 melanoma was 110%; with UACC-62 melanoma, 108%; with LOX IMVI melanoma it was 108%; in the experiment on SK-MEL-28 melanoma it was 119%.

For the compound `COc1cc(/C=C/C(=O)/C=C/c2ccc(-n3ccnc3C)cc2)ccc1O`, the growth in the experiment with HCT-15 colon was 82.4%; in the experiment with HT29 colon it was -42.9% (active); with SNB-75 CNS, 76.4%; in the experiment with SNB-19 CNS, 79.3%; with U251 CNS it was -1.61% (active); with PC-3 prostate it was 74.2%. For the same compound, the growth in the experiment on SK-MEL-5 melanoma is 85.2%; with UACC-62 melanoma, 95.1%; in the experiment with LOX IMVI melanoma it was -88.7% (active); with SK-MEL-28 melanoma, 84.1%.

As to `COc1cc(NN=C(c2ccc(O)cc2)c2ccc(O)cc2)c([N+](=O)[O-])cc1[N+](=O)[O-]`, the growth in the experiment with HCT-15 colon was 35%; with HT29 colon, 98.1%; in the experiment with SNB-75 CNS it was 98.4%; with SNB-19 CNS, -4.74% (active); in the experiment on U251 CNS it was 40.5%; in the experiment with PC-3 prostate, 73.1%. Besides, the growth with SK-MEL-5 melanoma was 14.3%; in the experiment on UACC-62 melanoma, 73.9%; in the experiment on LOX IMVI melanoma, 34.4%; in the experiment with SK-MEL-28 melanoma, 81%.

On to `O=C1CC(c2ccccc2)Cc2nc3ccc(Cl)cc3cc21` (stereo not given), for which the growth in the experiment with HCT-15 colon was 13.9%; in the experiment on HT29 colon it was 4.39% (active); in the experiment with SNB-75 CNS it was 29.7%; with SNB-19 CNS, 24.9%; with U251 CNS it was 18.8%; in the experiment with PC-3 prostate, 27.7%. The growth in the experiment on SK-MEL-5 melanoma was -14.3% (active); in the experiment on UACC-62 melanoma, 29.3%; with LOX IMVI melanoma, 29.7%; with SK-MEL-28 melanoma, 50.6%.

On to `CCNC(=O)N1CCc2c(Cl)c3c(c(OC)c2[C@@H]1[C@H]1OCc2c1ccc(OC)c2OC)OCCO3`, for which the growth was 26.5% in the experiment on HCT-15 colon; 13.3% with HT29 colon; 1.79% (active) with SNB-75 CNS; 30.8% with SNB-19 CNS; 26.1% with U251 CNS; 20.8% in the experiment on PC-3 prostate. In addition, the growth in the experiment on SK-MEL-5 melanoma was 11.4%; with UACC-62 melanoma it was 22.2%; with LOX IMVI melanoma, 27.5%; in the experiment on SK-MEL-28 melanoma, 54.3%.

On to `Cn1cc(-c2nnc(-c3cn(C)c4ncccc34)s2)c2ccccc21`, for which the growth was 45.1% with HCT-15 colon; 54.3% in the experiment with HT29 colon; 49.4% with SNB-75 CNS; 76.6% in the experiment with SNB-19 CNS; 74.8% in the experiment on U251 CNS; 53.8% in the experiment on PC-3 prostate. In addition, the growth in the experiment on SK-MEL-5 melanoma was 63.7%; with UACC-62 melanoma, 69.2%; in the experiment on LOX IMVI melanoma, 86%; in the experiment on SK-MEL-28 melanoma, 77.4%.

As to `O=C(NCCCCCCCNC(=O)OCc1ccc2c(Cl)cc(Cl)c(O)c2n1)OCc1ccc2c(Cl)cc(Cl)c(O)c2n1`, the growth in the experiment on HCT-15 colon was -24.6% (active); in the experiment on HT29 colon it was -67% (active); with SNB-75 CNS it was -92.4% (active); with SNB-19 CNS it was 0.446% (active); with U251 CNS it was -90.8% (active); in the experiment with PC-3 prostate, -54.5% (active). Further, the growth with SK-MEL-5 melanoma was -96.1% (active); with UACC-62 melanoma, -79.3% (active); in the experiment on LOX IMVI melanoma, -88.5% (active); with SK-MEL-28 melanoma, -83.1% (active).

`CCN(CC)c1ccc2cc(NC(=O)OCCNC(=O)CCNC(=O)[C@H](CC(C)C)NC(=O)C(C)(C)NC(=O)C(C)(C)NC(=O)[C@H](CC(C)C)NC(=O)CCNC(=O)C(C)(C)NC(=O)[C@H](CC(C)C)NC(=O)CCNC(=O)[C@@](C)(CC)NC(=O)[C@H](C)NC(=O)CCNC(=O)C(C)(C)NC(=O)[C@H](C)NC(=O)[C@@H]3CCCN3C(=O)[C@@](C)(CC)NC(=O)[C@H](Cc3ccccc3)NC(=O)C3CCCN3C(=O)C(C)(C)NC(=O)C3CCCN3C(=O)C(C)(C)NC(C)=O)c(=O)oc2c1` (stereo not given in full): the growth with HCT-15 colon was -93.3% (active); in the experiment with HT29 colon, -81.4% (active); in the experiment on SNB-75 CNS, -91.6% (active); in the experiment on SNB-19 CNS, -76.5% (active); with U251 CNS it was -85.6% (active); with PC-3 prostate it was -91.2% (active). The growth in the experiment on SK-MEL-5 melanoma is -100% (active); in the experiment on UACC-62 melanoma, -76.2% (active); in the experiment on LOX IMVI melanoma, -85% (active); in the experiment on SK-MEL-28 melanoma it was -84.1% (active).

Turning to `CCOC(=O)Nc1ccc2c(c1)/C(=N\NC(=S)NC)c1ccccc1-2`, the growth with HCT-15 colon was 66.7%; in the experiment on HT29 colon it was 88%; in the experiment on SNB-75 CNS, 96.2%; in the experiment with SNB-19 CNS, 71.8%; with U251 CNS, 62%; in the experiment with PC-3 prostate, 81.8%. The growth in the experiment with SK-MEL-5 melanoma was 73.5%; with UACC-62 melanoma it was 71.9%; with LOX IMVI melanoma, 67.1%; with SK-MEL-28 melanoma it was 82.7%.

For the compound `Cc1nc(Cl)cc(N(c2cc(Cl)nc(C)n2)c2ncc(C(=O)Nc3c(C)cccc3Cl)s2)n1`, the growth in the experiment with HCT-15 colon was 59.4%; in the experiment on HT29 colon it was 20.4%; with SNB-75 CNS, -30.3% (active); in the experiment with SNB-19 CNS, 72.9%; in the experiment with U251 CNS, 54.6%; in the experiment on PC-3 prostate, 32.4%. Further, the growth is 46.2% in the experiment on SK-MEL-5 melanoma, 53.3% with UACC-62 melanoma, 14.2% with LOX IMVI melanoma and 78% in the experiment on SK-MEL-28 melanoma.

Regarding `CC(C)=CC/C=C(/C)[C@H]1CC[C@]2(C)[C@@H]1CC[C@@H]1[C@@]3(C)CCCNC(C)(C)[C@@H]3CC[C@]12C`, the growth in the experiment with HCT-15 colon is -53.6% [100 µM] (active); in the experiment with HT29 colon, -64.7% [100 µM] (active); in the experiment on SNB-75 CNS, -84.4% [100 µM] (active); in the experiment on SNB-19 CNS it was -63.1% [100 µM] (active); with U251 CNS it was -63.3% [100 µM] (active); in the experiment with PC-3 prostate it was -65% [100 µM] (active). Besides, the growth in the experiment with SK-MEL-5 melanoma was -71.2% [100 µM] (active); in the experiment on UACC-62 melanoma, -95.2% [100 µM] (active); with LOX IMVI melanoma, -46% [100 µM] (active); with SK-MEL-28 melanoma, -87.1% [100 µM] (active).

The record behind these values is PubChem BioAssay (NCI).
